# Reference: PubChem BioAssay (NCI)
# The panel holds about 83,000 compounds, 20% with a hit somewhere; the sample as a whole holds those more often.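 96-well plates, one dose, 48 hours. Percent growth reported; active if below 10.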 A number with no mark means an inactive call. The source made the active and inactive calls.
# Key:
# Assay in all cases: NCI-60 one-dose screen, 48 h (100 = growth as untreated, 0 = no growth, -100 = all killed)
# Details in all cases: 10 µM
# [1] = tested on: T-47D breast
# [2] = tested on: BT-549 breast
# [3] = tested on: MDA-MB-435 melanoma
# [4] = tested on: SW-620 colon
# [5] = tested on: MCF7 breast
# [6] = tested on: HCT-116 colon
# [7] = tested on: HCC-2998 colon
# [8] = tested on: KM12 colon
Structure (SMILES),growth [1],growth [2],growth [3],growth [4],growth [5],growth [6],growth [7],growth [8]
COc1cc2cc(Oc3ccc(NC(=O)Nc4cccc(C(F)(F)F)c4)cc3)c(C)nc2cc1OC,27.8%,-8.13% (active),7.23% (active),17.5%,6.81% (active),6.71% (active),25.4%,-10.2% (active)
Cn1cnc([N+](=O)[O-])c1/C=C1\Oc2ccc(Br)cc2C1=O,98.1%,95.8%,78%,82.6%,47.9%,56.9%,101%,93.9%
CC(=O)N[C@H](C(=O)N[C@@H](CCCNC(=N)N)C(=O)N[C@@H](CCCCN)C(=O)N[C@@H](CCCNC(=N)N)C(=O)NC(C(=O)N[C@@H](CC(C)C)C(=O)N[C@@H](CCCNC(=N)N)C(=O)N[C@@]1(C)CCC/C=C\CCC[C@@](C)(C(=O)N[C@@H](CCCNC(=N)N)C(=O)N[C@@H](CCC(=O)O)C(=O)N[C@@H](CC(C)C)C(=O)N[C@H](C(=O)N[C@@H](CCC(=O)O)C(N)=O)C(C)C)NC(=O)[C@H](CCC(N)=O)NC(=O)[C@H](CC(C)C)NC(=O)[C@H](CC(C)C)NC1=O)[C@@H](C)O)C(C)C (some centres undefined),-53.4% (active),-79.7% (active),-12.1% (active),22.4%,-79.8% (active),18.9%,51.3%,-40.8% (active)
COc1ccc(-c2cc(-c3ccc(Cl)cc3)nc(SCCCC(=O)NO)n2)cc1OC,15%,30.4%,19.6%,9.88% (active),1.13% (active),5.45% (active),-50.7% (active),21.7%
N#Cc1ccc(C(=O)CSc2nccc(Nc3ccc(C(=O)O)cc3)n2)cc1,110%,103%,104%,104%,91.3%,108%,100%,105%
CCC(C)[C@H](NC(C)=O)C(=O)N[C@@H](CCCNC(=N)N)C(=O)N[C@@H](CCCCN)C(=O)N[C@@H](CC1CCC(O)CC1)C(=O)NC(C(=O)N[C@@H](CCSC)C(=O)N[C@@H](CCCNC(=N)N)C(=O)N[C@@]1(C)CCC/C=C\CCC[C@@](C)(C(=O)NC(C(=O)N[C@@H](CCC(=O)O)C(=O)N[C@@H](CC(C)C)C(=O)N[C@H](C(=O)N[C@@H](CCC(=O)O)C(N)=O)C(C)C)[C@@H](C)O)NC(=O)[C@H](CCC(N)=O)NC(=O)[C@H](CC(C)C)NC(=O)[C@H](CC(C)C)NC1=O)[C@@H](C)O (some centres undefined),78.9%,117%,105%,90.4%,102%,89.1%,103%,96.9%
C/C=C/C1=CN2C(=O)c3cc(OC4OC(C)C(NC)C(C)(O)C4O)c(C)c(O)c3N=C[C@@H]2C1 (some centres undefined),-8.27% (active),-34.4% (active),-77% (active),-14.9% (active),0.963% (active),1.59% (active),-56.7% (active),-60.7% (active)
COc1ccc(/C=C/C(=O)C(=O)/C=C/c2ccc(OC)c(OC)c2)cc1OC,35.8%,14.8%,12.2%,4.43% (active),4.02% (active),-74.8% (active),21.9%,-4.31% (active)
CCC(c1ccc(OC)cc1)C(CC)c1ccc(O)c(CN2CCN(C)CC2)c1 (centres undefined),39.1%,76.9%,33.5%,16.6%,50.9%,29.1%,-1.52% (active),53.9%
O=C(CCCCNC(=O)c1nc(-c2ccccc2)n(-c2ccccc2)n1)NO,35%,94.7%,79.2%,64.4%,67.6%,54.6%,94.4%,92.9%
O=C1NC(=O)c2c(CCCSc3nc4ccccc4c(=O)n3CCc3ccccc3)cccc21,79.1%,92.6%,85.6%,98.8%,83.5%,80%,91.9%,100%
CC1C(=NC(=O)c2cnccn2)C(C)C(c2ccc(Cl)cc2)NC1c1ccncc1 (centres undefined),78%,95.4%,96.9%,111%,91.3%,73.6%,115%,95.8%
O=C(CCc1nnc2sc(-c3cc(O)c(O)c(O)c3)nn12)c1nc2ccccc2[nH]1,83.9%,107%,98.9%,116%,85.8%,85.7%,111%,105%
CCn1cc(CNc2ccc(C(=O)Nc3ccc4ccccc4c3)cc2)c(C)n1,6.54% (active),9.81% (active),25.6%,87.6%,49%,40.5%,81.5%,55.5%
O=C1OC(C(Cl)(Cl)Cl)OC1C(Cl)(Cl)Cl (centres undefined),122%,109%,94.7%,125%,114%,105%,111%,101%
COc1cc(-c2nn(-c3cccc(NC(=O)CCNc4ccc(N5CCOCC5)cc4)c3)cc2-c2ccncc2)ccc1Cl,15.2%,19.8%,14.3%,18.6%,7.35% (active),5.29% (active),43.3%,20.4%
Cc1ccc(NCCN(C)CC(C)O)c2c(=O)c3ccccc3sc12 (centres undefined),85.2%,84.4%,30%,23.6%,20%,18.5%,15.4%,44.9%
CCOC(=O)c1cc(C(=O)c2cc(OC)cc(OC)c2)n2nc(C)ccc12,43.9%,48.7%,-16.2% (active),17.8%,20.8%,25.2%,54.1%,29.4%
CS(=O)(=O)c1nccc(-c2c(-c3cccc(O)c3)nc3sccn23)n1,99%,113%,84.6%,106%,86.3%,91%,114%,96.6%
COc1ccc(-c2nn(-c3cccc(Cl)c3)cc2-c2cc(-c3ccccc3)nc(N)n2)cc1,46.5%,73%,57%,45.3%,12.9%,5.52% (active),21.9%,31.8%
N=C1S/C(=C/c2ccc(-c3ccc4c(c3)C(=O)NC4=O)o2)C(=O)N1c1ccc(Br)cc1,19.9%,60.3%,39.1%,48.5%,3.39% (active),31.8%,89%,46.4%
Cc1c(Cl)cccc1NC(=O)CCCl,92.3%,99.7%,105%,106%,102%,89.4%,99.1%,100%
CN1CCc2c(sc3nc4n(-c5ccc(Cl)cc5)cnn4c(=O)c23)C1,91.8%,93.4%,102%,110%,70.6%,98%,104%,103%
Clc1ccc2c(c1)C(N1CCNCC1)=Nc1ccccc1O2,35.2%,72.9%,28.9%,67%,28.9%,36.2%,-25.4% (active),51.9%
COc1cc(-c2ccc[nH]2)[nH]c1/C=C1\N=C(C)C(C(=O)NC(C)C)=C1C,34%,43.8%,14.9%,7.72% (active),7.83% (active),4.6% (active),21.2%,19.3%
CC(C)(C)OC(=O)N1CCc2c(sc3ncnc(N/N=C/c4ccccc4Br)c23)C1,41.5%,92.3%,77.9%,55%,-12% (active),41.6%,92.3%,92.1%
COc1cc2cc(Oc3ccc(NC(=O)c4cccc(C(F)(F)F)c4)cc3)c(C)nc2cc1OC,91.6%,16.3%,24.5%,54.8%,31%,18.1%,62.3%,25.8%
COc1cc(-c2nn(-c3cccc(NC(=O)NCCNC(=O)c4ccccc4)c3)cc2-c2ccncc2)ccc1Cl,-7.51% (active),-7.03% (active),2.69% (active),11.8%,6.01% (active),3.85% (active),31.3%,12.2%
